Only some compounds are listed: those with a hit (about 19% of all), similar ones and a draw of the others.
HT1080-NT tox: kills 2HG-producing HT-1080-NT fibrosarcoma cells; HT-1080-NT fibrosarcoma viability, CellTiter-Glo ATP luminescence, 48 h; Potency, µM (titrated, usually from 46.1 µM), without a hit: at the highest dose activity, negative = less viability, hits mostly cytotoxic; actives 1.6% (n = 360,000); AID 686970;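 further: NT is the 2HG producing partner of a matched IDH1 knockdown line; potency means the concentration at half of the fitted maximal effect; 0% = DMSO-treated cells and -100% = media-only wells without cells; nearly all actives have a fitted effect of over 55% in size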
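Viability by CellTiter-Glo luminescence after 48 h compound exposure at 37C of HT-1080-NT cells (750/well, RPMI, 5% FBS). % activity scaled between DMSO wells and medium-only wells, then curve-fitted and categorized by curve class.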
DT40 TDP1 no CPT: qHTS for Inhibitors of human tyrosyl-DNA phosphodiesterase 1 (TDP1): qHTS in cells in absence of CPT; DT40 Tdp1-/- hTDP1 cells, no CPT, ATP luminescence, 48 h; Potency, µM (titrated, usually from 46.2 µM), without a hit: at the highest dose activity change, negative = growth inhibition, most hits filed as inhibitors; actives 15% (n = 420,000); AID 686978, 2013; further: potency means the concentration at half of the fitted maximal effect; nearly all actives have a fitted effect of over 55% in size
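Chicken DT40 Tdp1-/- cells stably complemented with human TDP1 were seeded at 400 cells/well with DMSO in place of 20 nM camptothecin. After compound pinning, cells grew at least 48 hr at 37 °C; viability read by CellTiter-Glo luminescence.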
HT1080 IDH1KD tx: toxicity to HT-1080 IDH1 knockdown cells (counter line); Potency, µM (titrated, usually from 46.1 µM), for the others: at the highest dose activity, negative = toxicity, actives largely listed as cytotoxic; actives 2% (n = 360,000); HT-1080 IDH1 knockdown viability, ATP luminescence, 48 h; AID 686971;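 further: potency means the concentration at half of the fitted maximal effect; 0% = DMSO wells and -100% = cell-free medium wells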
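Cytotoxicity counter-line: IDH1KD HT-1080, 48 h, CellTiter-Glo. Curves classed by r2, magnitude and activity.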
ELG1 DNA repair: blocks ELG1-dependent DNA repair in HEK293T cells; HEK293T ELG1-luciferase reporter, luminescence, 16 h; DNA damage induced by 5-fluorouridine; Potency, µM (top dose mostly 46.1 µM), for inactives: top-dose activity change, negative = inhibition, most hits filed as inhibitors; actives 2.3% (n = 330,000); AID 504467; further: potency means the concentration at half of the fitted maximal effect; nearly all actives have a fitted effect of over 55% in size
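Quantitative HTS, concentration-response format. 2,000 cells/well co-treated with 5-fluorouridine and compound, 16 hr in 5% CO2 at 37 °C; ONE-Glo luminescence read after 30 min.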
IL-1B inflam inh: inhibitors of inflammasome signaling (IL-1 beta secretion); AID 743279; THP-1 LPS/ATP IL-1B secretion, AlphaLISA, 16 h; active compounds read low; activity change, % at 57.5 µM; actives 4.7% (n = 360,000); in the data active means activity change below about -50%; inconclusive means mostly about -30% to -49%
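Secreted IL-1B measured by AlphaLISA bead assay after 16 h compound exposure of THP-1 cells; compounds (final up to 57.5 uM) added 1 h before LPS (250 ng/mL) and ATP (1.25 mM) stimulation; lower signal means less secretion.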
DT40 TDP1 CPT: DT40-hTDP1 cell growth loss with CPT | actives 12% (n = 420,000) | chicken DT40 Tdp1-/-;hTDP1 cells + 20 nM CPT, ATP luminescence, 48 h | Potency, µM (doses to about 46.2 µM), inactives show at the highest dose activity change, negative = growth inhibition, hits mostly inhibitors; further: potency means the concentration at half of the fitted maximal effect; nearly all actives have a fitted effect of over 55% in size
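Chicken DT40 Tdp1-/- cells complemented with human TDP1, 400 cells/well, exposed to compounds plus 20 nM camptothecin for at least 48 h at 37 C; viability read as ATP content by CellTiter-Glo luminescence.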
Numbers without * were called inactive; i = inactive; ? = inconclusive; / = no result shown; [ ] = another dose, or the depositor's remark. Unless noted, the call rests on the fitted dose curve; in most records, active means well fitted curve in the direction sought with a large enough effect; inconclusive means small, poorly fitted or top-dose-only effect, or another doubt; inactive means no such curve, though single readings can be large; an effect the other way counts as inactive or inconclusive. Unless noted, on the % scale 0 is the no-effect control and ±100 the full control effect.

SMILES	HT1080-NT tox	DT40 TDP1 no CPT	HT1080 IDH1KD tx	ELG1 DNA repair	IL-1B inflam inh	DT40 TDP1 CPT
Cc1nnc(C)c2c(C)n(-c3ccc4ncccc4c3)c(C)c12	-1%	?	4%	-6%	7	12µM*
COc1cccc2[nH]c3c(N4CCC(C)CC4)ncnc3c12	-6%	18µM*	-19%	?	-52*	26µM*
O=C(CSc1nc2cc(Cl)ccc2s1)c1ccco1	2%	?	2%	?	28	-6%
Fc1ccc2[nH]c3c(N4CCN(C5CCCCC5)CC4)ncnc3c2c1	/	/	/	-1%	/	/
CC(=O)N/C(=C\c1ccccc1)C(=O)Nc1ccccc1C	0%	-5%	8%	-11%	3	8%
Cc1[nH]nc(-c2ccc(O)cc2O)c1-c1nc2ccccc2s1	?	?	?	-9%	-82*	?
CCN(c1ccc(Cl)cc1)S(=O)(=O)c1nnc(NC(=O)c2ccccc2C)s1	/	15µM*	/	/	/	16µM*
CCOc1cc(CNC(C)(C)CO)cc(Br)c1OCc1ccc(Cl)cc1Cl	11µM*	21µM*	10µM*	-14%	?	21µM*
COc1ccc(CCNC(=O)CSc2cccc3cccnc23)cc1OC	0%	-9%	0%	-4%	-98*	14%
Cc1ccc2c(c1)c1nnc(SCC(=O)N3CCCc4ccccc43)nc1n2CC(=O)O	20%	-25%	22%	?	14	-29%
Cc1c(C(=O)N(Cc2ccccc2)C2CCS(=O)(=O)C2)oc2ccccc12 (centres undefined)	0%	21µM*	-10%	?	-27	?
CC1CCCCC1NC(=O)CN1CCC(NC(=O)C(C)(C)C)CC1 (centres undefined)	11%	-15%	-1%	/	17	-24%
C=CCn1cccc(/C=C/C(=O)c2ccc(C(C)(C)C)cc2)c1=S	?	7.3µM*	-19%	?	-107*	7.3µM*
NNC(=O)c1nc(-c2ccccc2)n2c1CCCCC2	1%	-5%	0%	-4%	0	-2%
COc1ccc(C(=O)Nc2cc(C)nn2-c2cccc(F)c2)cc1OC	-8%	-29%	0%	15%	-20	-17%
O=C(Cn1ncc(Cl)c(Cl)c1=O)Nc1ccc2c(c1)OCO2	?	3.3µM*	18µM*	6.5µM*	-99*	7.3µM*
CC(C)CCNC(=O)c1ccc2c(c1)N(Cc1cccc(Cl)c1)C(=O)c1ccccc1S2	/	21µM*	/	/	/	?
CCc1ccc(NC(=O)N2CCN(Cc3cc(=O)n4nc(-c5ccccc5OC)sc4n3)CC2)cc1	/	15µM*	/	/	/	?
CCCCNC(=O)c1nc(C2CCN(S(=O)(=O)c3cccc(C(F)(F)F)c3)CC2)oc1-c1cccc(C(F)(F)F)c1	?	6%	20%	/	1	0%
Cc1ccsc1C(=O)NC1CCCN(Cc2ccc(Cl)cc2)C1 (centres undefined)	-1%	15µM*	10%	?	i	?
COc1cc(NC(=O)CCC(=O)N2CCN(S(=O)(=O)c3ccc(C)cc3)CC2)cc(OC)c1	-10%	-20%	-4%	/	-1	-1%
CC(=O)N[C@@H](C)C(=O)NCC1Cc2cccc(-c3ccccc3C(F)(F)F)c2O1 (some centres undefined)	/	-22%	/	/	/	9%
CC(Oc1ccc(F)cc1)C(=O)N(CCC1=CCCCC1)c1c(N)n(Cc2ccccc2)c(=O)[nH]c1=O (centres undefined)	?	?	?	-14%	-1	?
Cc1ccc(C(=O)NCCc2ccc(Cl)cc2)cc1-n1c(C)nc2cccnc21	/	23µM*	/	/	/	?
CC(O)CNc1nc(NCc2ccccc2)c2cnn(C)c2n1 (centres undefined)	4%	-21%	0%	-7%	-10	-3%
SMILES	HT1080-NT tox	DT40 TDP1 no CPT	HT1080 IDH1KD tx	ELG1 DNA repair	IL-1B inflam inh	DT40 TDP1 CPT
COc1ccc2cc(C(=O)C3CCCN(C(=O)c4ccnn4C)C3)ccc2c1 (centres undefined)	0%	15µM*	-7%	11%	-29	26µM*
COc1ccccc1Nc1ccc(C(=O)NC2CCCCC2)cn1	4%	?	-14%	25%	?	?
COCCNC(=O)c1onc(CSc2nc3ccccc3[nH]2)c1C(=O)NCCOC	12%	?	11%	-7%	15	-26%
CC(C)Oc1ccc(CNC(=O)CN2C(=O)c3cccnc3Oc3ccc(Cl)cc32)cc1	/	18µM*	/	/	/	16µM*
O=C(/C=C/c1ccc([N+](=O)[O-])s1)N1CCCCC1	?	12µM*	23µM*	?	-90*	?
CN(C)c1ccc(/C=C/c2ccnc3ccccc23)c(F)c1	/	13µM*	/	/	/	?
CCCS(=O)(=O)NC(=O)C1(C)CCN(C(=O)c2cc(F)cc(F)c2)C1 (centres undefined)	14%	8%	?	/	19	-63%
COc1ccc(C(=O)Oc2ccc(C(c3c(C)[nH][nH]c3=O)c3c(C)[nH][nH]c3=O)cc2)cc1	/	-15%	/	/	/	-10%
O=C(O)C(=Cc1cccc([N+](=O)[O-])c1)c1ccc(Cl)cc1	-1%	?	7%	/	-5	?
O=C(c1noc2c1CCCC2)N1CCC(CO)(Cc2ccccc2Cl)CC1	-3%	?	-5%	21µM*	-81*	-27%
Clc1ccc2[nH]c3c(c2c1)CNCC3	?	?	?	-23%	-29	-8%
CCN(CC)S(=O)(=O)c1ccc(N/N=C(\C)c2ccc3c(c2)OCO3)c([N+](=O)[O-])c1	-5%	15µM*	6%	24%	-9	?
CC(=O)Nc1cc(C(=O)N2CC3(C)CC2CC(C)(C)C3)cc2ncn(CCc3ccccn3)c12 (centres undefined)	/	23µM*	/	/	/	?
COc1ccc(-c2csc(C(C)(O)c3ccccc3)n2)cn1 (centres undefined)	-2%	?	-14%	/	18	?
CC(=O)N1CCCc2cc(S(=O)(=O)N3CCN(c4ccc(F)cc4)CC3)ccc21	/	16µM*	/	/	/	23µM*
COc1cccc2[nH]c3c(N4CCC5(CC4)OCCO5)ncnc3c12	2%	23µM*	-2%	-11%	-3	?

Assay outcomes (PubChem BioAssay)
